Measurements reported in PubChem BioAssay (NCI).
Compounds without any hit were thinned out: in the full panel of roughly 83,000, 20% have a hit.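 Compound tested at a single concentration for 48 hours in 96-well plates; a percent growth value below 10 was scored as active.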 Unmarked numbers belong to inactive results. The source made the active and inactive calls.

What was measured:
Test in all cases: NCI-60 one-dose screen, 48 h (100 = growth as untreated, 0 = no growth, -100 = all killed)
Details in all cases: 10 µM unless noted
[1] = test system: NCI-H23 lung
[2] = test system: NCI-H226 lung
[3] = test system: NCI-H322M lung
[4] = test system: HOP-62 NSCLC
[5] = test system: NCI-H460 lung
[6] = test system: HOP-92 NSCLC
[7] = test system: NCI-H522 lung
[8] = test system: A549/ATCC NSCLC
[9] = test system: 786-0 renal
[10] = test system: COLO 205 colon
[11] = test system: DU-145 prostate
[12] = test system: K-562 leukemia
[13] = test system: MALME-3M melanoma
[14] = test system: MDA-MB-231 breast
[15] = test system: RXF 393 renal
[16] = test system: SF-268 CNS
[17] = test system: SF-295 CNS
[18] = test system: SF-539 CNS
[19] = test system: UACC-257 melanoma
[20] = test system: M14 melanoma

## Cc1ccc(S(=O)(=O)Oc2ccc([N+](=O)[O-])cc2[N+](=O)[O-])cc1
[1]
  growth: 97%
[2]
  growth: 68.9%
[3]
  growth: 122%
[4]
  growth: 115%
[5]
  growth: 110%
[6]
  growth: 65.3%
[7]
  growth: 18.3%
[8]
  growth: 104%
[9]
  growth: 47.7%
[10]
  growth: 85.8%
[11]
  growth: 116%
[12]
  growth: 29%
[13]
  growth: 63.6%
[14]
  growth: 94.3%
[15]
  growth: 111%
[16]
  growth: 96.5%
[17]
  growth: 108%
[18]
  growth: 93.6%
[19]
  growth: 86.2%
[20]
  growth: -8.49% (active)

## Fc1cc2[nH]ncc2c2c3c(c(-c4cn[nH]c4C(F)(F)F)nc12)C1CCC3C1 (stereo not given)
[1]
  growth: -4.72% (active)
[2]
  growth: 4.86% (active)
[3]
  growth: 0.591% (active)
[4]
  growth: -19.4% (active)
[5]
  growth: 1.8% (active)
[6]
  growth: 17.1%
[7]
  growth: -2.89% (active)
[8]
  growth: -6.2% (active)
[9]
  growth: 2.72% (active)
[10]
  growth: -74.7% (active)
[11]
  growth: 4.96% (active)
[12]
  growth: 19.4%
[13]
  growth: 9.41% (active)
[14]
  growth: -5.18% (active)
[15]
  growth: -89.8% (active)
[16]
  growth: 3.13% (active)
[17]
  growth: 8.79% (active)
[18]
  growth: -32.4% (active)
[19]
  growth: 0.635% (active)
[20]
  growth: -6.09% (active)

## CC(C)(C)c1cc(C(=O)N2CCC(C(=O)NCCN)CC2)cc(C(C)(C)C)c1
[1]
  growth: 104%
[2]
  growth: 81.3%
[3]
  growth: 93.6%
[4]
  growth: 97.5%
[5]
  growth: 100%
[6]
  growth: 85.1%
[7]
  growth: 66%
[8]
  growth: 81%
[9]
  growth: 106%
[10]
  growth: 98.9%
[11]
  growth: 116%
[12]
  growth: 103%
[13]
  growth: 95%
[14]
  growth: 90.9%
[15]
  growth: 98.5%
[16]
  growth: 97.8%
[17]
  growth: 101%
[18]
  growth: 98.4%
[19]
  growth: 81%
[20]
  growth: 113%

## CCCC[C@@H](C=O)NC(=O)[C@H](CC(C)C)NC(=O)[C@H](CC(C)C)NC(=O)OCc1ccccc1
[1]
  growth: -17.1% (active)
[2]
  growth: -54.1% (active)
[3]
  growth: 15.1%
[4]
  growth: 11.8%
[5]
  growth: 0.451% (active)
[6]
  growth: -35.2% (active)
[7]
  growth: -0.189% (active)
[8]
  growth: 71.3%
[9]
  growth: -10% (active)
[10]
  growth: -3.03% (active)
[11]
  growth: -38.2% (active)
[12]
  growth: 0.815% (active)
[13]
  growth: -33% (active)
[14]
  growth: -32.3% (active)
[15]
  growth: -63.7% (active)
[16]
  growth: -11.9% (active)
[17]
  growth: -12% (active)
[18]
  growth: -45.7% (active)
[19]
  growth: 12.4%
[20]
  growth: -35.3% (active)
